KCNQ2 pot: enhances the rat KCNQ2 potassium channel; O88943; actives 0.54% (n = 310,000); CHO-K1 KCNQ2, FluxOR thallium flux fluorescence; hits give high values; B-score at 10 µM;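 active = fluorescence ratio B-score at least 3 SD of library B-scores, with initial fluorescence B-score within 3 of them, cut at about 5.3 in these data; same plate scores as AID 2156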;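 also: B-score of peak minus minimum over baseline fluorescence ratio after K+ and Tl+ stimulus; positive B-score means potentiation of KCNQ2 with more thallium influx and brighter signal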
Target sequence (O88943 whole entry, looked up): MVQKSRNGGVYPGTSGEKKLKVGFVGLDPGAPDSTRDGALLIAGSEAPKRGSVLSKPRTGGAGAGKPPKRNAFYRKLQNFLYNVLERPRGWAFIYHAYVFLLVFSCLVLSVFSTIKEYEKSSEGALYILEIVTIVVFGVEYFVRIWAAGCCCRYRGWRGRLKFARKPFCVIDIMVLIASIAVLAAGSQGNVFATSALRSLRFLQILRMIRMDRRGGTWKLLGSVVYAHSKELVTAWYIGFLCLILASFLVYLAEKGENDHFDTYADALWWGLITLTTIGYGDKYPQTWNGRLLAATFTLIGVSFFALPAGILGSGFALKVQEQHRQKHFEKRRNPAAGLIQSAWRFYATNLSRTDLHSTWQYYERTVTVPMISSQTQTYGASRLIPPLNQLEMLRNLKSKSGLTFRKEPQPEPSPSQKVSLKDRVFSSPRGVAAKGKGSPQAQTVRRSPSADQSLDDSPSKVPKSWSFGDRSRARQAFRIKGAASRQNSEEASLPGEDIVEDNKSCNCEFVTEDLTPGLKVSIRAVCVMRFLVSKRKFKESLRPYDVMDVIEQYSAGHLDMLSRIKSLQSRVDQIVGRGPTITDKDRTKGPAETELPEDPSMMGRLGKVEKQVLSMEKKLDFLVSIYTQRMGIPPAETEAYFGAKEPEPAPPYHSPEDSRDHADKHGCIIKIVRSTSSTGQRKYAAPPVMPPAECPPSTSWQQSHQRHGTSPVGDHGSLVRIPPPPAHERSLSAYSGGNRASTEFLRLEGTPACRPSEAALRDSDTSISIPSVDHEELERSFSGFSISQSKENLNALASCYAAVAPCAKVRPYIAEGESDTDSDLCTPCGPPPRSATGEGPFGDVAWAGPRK
KCNQ2 inh: KCNQ2 (rat) channel inhibition | O88943 | CHO-K1 KCNQ2, FluxOR thallium flux, 20 min; hits give low values | B-score at 10 µM | actives 1.1% (n = 310,000) | AID 2156;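 active = fluorescence ratio B-score at most minus 3 library SDs, with starting brightness B-score within 2 library SDs, cut at about -5.5 in these data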
The depositor's hits bear a star. Most compounds without a hit are left out; they make up all but 1.6% or so of the library.

COc1cccc(-c2cc(C(F)(F)F)n3ncc(C(=O)N4CCc5ccccc5C4)c3n2)c1 was read as KCNQ2 inh inactive.
COc1ccc([C@H]2[C@H]3C=CC[C@@H](C)[C@@H]3C(=O)N2Cc2ccccc2)cc1Cl was read as KCNQ2 inh inactive.
For CN(C)c1nc(C#N)nc(N(C)C)n1 the results were KCNQ2 pot 1.93 and KCNQ2 inh inactive.
Screening Cc1cccc(N(CC(=O)N/N=C/c2ccc(C(=O)O)cc2)S(=O)(=O)c2ccccc2)c1C returned KCNQ2 pot 0.27 and KCNQ2 inh inactive.
Cn1c(=NC(=O)CCS(=O)(=O)c2ccccc2)sc2cc(F)ccc21 was read as KCNQ2 inh inactive.
For CC1=NN(C(=O)c2cc(C)nn2C)C(O)(C(F)(F)F)C1 (stereo not given) the results were KCNQ2 pot 5.96* and KCNQ2 inh inactive.
`CCCCSc1nnc([C@@H]2CCCN2C(=O)OC(C)(C)C)o1` gave KCNQ2 inh inactive.
Screening Cc1ccc(Cn2c(O)c(N=O)c3ccccc32)cc1 returned KCNQ2 pot -6.71 and KCNQ2 inh -6.71*.
Screening CC(C)(C)OC(=O)NC(CCCCNC=O)C(=O)O (stereo not given) returned KCNQ2 pot -6.64 and KCNQ2 inh -6.64*.
Screening COc1ccc(CCN2CCCn3c2nc2c3c(=O)n(C)c(=O)n2C)cc1OC returned KCNQ2 pot 0.25 and KCNQ2 inh inactive.
For COc1ccc(C=O)cc1COc1ccc([N+](=O)[O-])c(C)c1 the results were KCNQ2 pot -6.82 and KCNQ2 inh -6.82*.
COc1cc(C2C3C(=O)N(Cc4ccccc4)C(=O)C3ON2c2ccccc2)cc(OC)c1OC (stereo not given) was read as KCNQ2 pot -6.36 and KCNQ2 inh -6.36*.
Screening Nc1nnc(CC(=O)Nc2ccccc2)s1 returned KCNQ2 inh inactive.
CC(=O)NNC(=O)c1[nH]c2ccc(Br)cc2c1-c1ccccc1 was read as KCNQ2 pot 3.32 and KCNQ2 inh inactive.
For COc1ccc(-c2noc(-c3ccccc3F)n2)cc1 the results were KCNQ2 pot 0.05 and KCNQ2 inh inactive.
Screening CCOC(=O)Nc1ccc2c(c1)nc(CN1CCCCC1)n2C returned KCNQ2 inh inactive.
For Cc1nc(N2CCN(c3ccccn3)CC2)c2c(C)c(C(=O)Nc3ccc(Br)cc3C)sc2n1 the results were KCNQ2 pot -5.98 and KCNQ2 inh -5.98*.
Screening CN(C)CCCN(Cc1ccccc1)C(=S)Nc1ccc(OC(F)F)cc1 returned KCNQ2 pot 0.91 and KCNQ2 inh inactive.
For O=C(CSCc1ccc(Cl)cc1)NN=C1CCCC1 the results were KCNQ2 pot 6.83* and KCNQ2 inh inactive.
Screening Cc1ccc(C)c(N(CC(=O)NC2CCCC2)C(=O)c2oc(C(C)(C)C)cc2C)c1 returned KCNQ2 pot -6.56 and KCNQ2 inh -6.56*.
For CC(Sc1nc2cc([N+](=O)[O-])ccc2n1-c1ccc(F)cc1)C(=O)NCc1ccc2c(c1)OCO2 (stereo not given) the results were KCNQ2 pot -7.98 and KCNQ2 inh -7.98*.
Cc1cccc2c(C(=O)Nc3ccc(Br)cc3)cc(-c3ccccn3)nc12 was read as KCNQ2 pot 0.05 and KCNQ2 inh inactive.
COc1ccc(NC(=O)C(CC(C)C)NC(=O)c2ccccc2C)cn1 (stereo not given) was read as KCNQ2 pot -7.69 and KCNQ2 inh -7.69*.
O=C(CN(Cc1ccco1)C(=O)Cn1nnc(-c2ccc(F)cc2)n1)NC1CCCC1 was read as KCNQ2 pot 0.08 and KCNQ2 inh inactive.
Screening CCN(C(=O)COC(=O)c1c2c(nc3ccccc13)/C(=C/c1ccccc1)CC(C)C2)C1CCS(=O)(=O)C1 (stereo not given) returned KCNQ2 pot 0.24 and KCNQ2 inh inactive.
CC(C(=O)NCc1ccccc1Cl)N1C(=O)c2ccccc2C1=O (stereo not given) was read as KCNQ2 inh inactive.
`COc1ccccc1OCCNC(=O)CNC(=O)c1ccc2c(c1)OCO2` gave KCNQ2 pot 0.26 and KCNQ2 inh inactive.
`CCN1CCN(c2nc(C)c3c(n2)CC(C)CC3=O)CC1` (stereo not given) gave KCNQ2 pot 0.57 and KCNQ2 inh inactive.
C#CCSc1nnnn1-c1ccc(OCC)cc1 was read as KCNQ2 pot 0.55 and KCNQ2 inh inactive.
Cc1ccc(CNC(=O)CCNS(=O)(=O)c2cccc3nsnc23)cc1 was read as KCNQ2 inh inactive.
`O=C(CN1C(=O)CSc2ccc(S(=O)(=O)N3CCOCC3)cc21)NCc1ccc(Cl)cc1` gave KCNQ2 inh inactive.
Cc1noc(C)c1C(=O)N1CCN(S(=O)(=O)c2cccc(Cl)c2Cl)CC1 was read as KCNQ2 inh inactive.
O=C(c1ccc(OCCN2CCCCC2)cc1)c1c(-c2ccc(O)cc2)sc2cc(O)ccc12 was read as KCNQ2 pot -5.98 and KCNQ2 inh -5.98*.
`COc1ccc(CCNC(=O)c2noc(C)c2[N+](=O)[O-])cc1OC` gave KCNQ2 inh inactive.
Screening Cc1ccc(S(=O)(=O)N2CCCC2CNC(=O)C(=O)NC2CCCC2)cc1 (stereo not given) returned KCNQ2 pot 0.12 and KCNQ2 inh inactive.
`CCOc1ccccc1N1CC(C(=O)N(C)Cc2cccnc2)CC1=O` (stereo not given) gave KCNQ2 pot 0.05 and KCNQ2 inh inactive.
CC[C@@H](C(=O)[C@@H](C)[C@@H](O)[C@H](C)CCc1ccc(C)c(O)c1C(=O)O)[C@H]1O[C@](CC)([C@H]2CC[C@](O)(CC)[C@H](C)O2)C[C@@H]1C was read as KCNQ2 pot 27.4* and KCNQ2 inh inactive.
Screening Cc1ccc(-c2ccc(C(=O)Nc3ccccc3)o2)c2ccccc12 returned KCNQ2 pot -5.71 and KCNQ2 inh -5.71*.
`O=C(COC(=O)CCSc1ccc(Cl)cc1)NCc1ccccc1Cl` gave KCNQ2 pot 0.33 and KCNQ2 inh inactive.
Cc1ccc([N+](=O)[O-])c(OCCCN2CCC(Cc3ccccc3)CC2)c1 was read as KCNQ2 inh inactive.
`O=C(CSc1nnc(COc2cccc3ccccc23)o1)N1c2ccccc2CCc2ccccc21` gave KCNQ2 pot -8.4 and KCNQ2 inh -8.4*.
COc1cc(Br)ccc1C1CC(=O)C(C)C(c2ccc(Br)cc2OC)N1 (stereo not given) was read as KCNQ2 inh inactive.
For COc1cc(/C=N/NC(=O)Cc2ccc(Br)cc2)cc(OC)c1O the results were KCNQ2 pot 2.12 and KCNQ2 inh inactive.
Screening N#CC(c1cccc(Cl)c1)c1ccc2c(C(F)(F)F)cc(C(F)(F)F)nc2n1 (stereo not given) returned KCNQ2 pot 14.8* and KCNQ2 inh inactive.
`O=C(c1cc(-c2cccnc2)nc2ccccc12)N1CCCc2ccccc21` gave KCNQ2 inh inactive.
For Cc1ccc(S(=O)(=O)c2c(C)cc(C)nc2Oc2cccc(C)c2C)cc1 the results were KCNQ2 inh inactive.
Cc1cccc(C)c1OCc1cc(C(=O)N2CCN(c3ccccc3)CC2C)no1 (stereo not given) was read as KCNQ2 pot -7.09 and KCNQ2 inh -7.09*.
Screening CC(=O)N1CCN(c2ccccc2NC(=O)COc2cc(C)ccc2C(C)C)CC1 returned KCNQ2 pot -7.76 and KCNQ2 inh -7.76*.
For CCN1C(=O)c2ccc(C(=O)Nc3ccc4c(c3)OCO4)cc2C1=O the results were KCNQ2 pot 0.09 and KCNQ2 inh inactive.
For CCN1C(=O)[C@@H]2Cc3c([nH]c4ccccc34)C(c3cc(OC)c(OC)c(OC)c3)N2C1=S (stereo not given in full) the results were KCNQ2 inh inactive.

Screening results: PubChem, Johns Hopkins Ion Channel Center
